Compound activity from PubChem BioAssay.
In the library only some 2.4% were active in any assay of this set; here they are far more common.
Cruzain noTriton: cruzain (T. cruzi) inhibition without detergent. P25779. purified cruzain, Z-FR-AMC fluorescence, no detergent. Potency, µM, usual class: inhibitors. 200,000 tested, 2.3% active. AID 1476; note: nearly all actives have a fitted effect of over 40% in size
Target sequence (P25779 123-467 limits assumed): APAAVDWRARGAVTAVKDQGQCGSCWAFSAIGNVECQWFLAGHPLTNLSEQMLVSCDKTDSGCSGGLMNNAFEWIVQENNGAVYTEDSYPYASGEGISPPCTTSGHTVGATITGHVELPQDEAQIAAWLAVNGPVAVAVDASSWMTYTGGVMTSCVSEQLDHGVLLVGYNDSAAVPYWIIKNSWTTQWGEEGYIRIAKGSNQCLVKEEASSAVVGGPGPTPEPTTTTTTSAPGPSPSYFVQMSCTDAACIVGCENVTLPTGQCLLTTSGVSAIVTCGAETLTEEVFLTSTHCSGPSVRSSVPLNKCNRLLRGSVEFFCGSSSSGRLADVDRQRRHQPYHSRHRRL
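Purified cruzain at 1.5 nM, pre-incubated 15 min with compound at room temperature in 100 mM sodium acetate pH 5.5, 5 mM DTT, 0.00005% Triton X-100. Reaction started with 2 uM Z-FR-AMC; AMC fluorescence increase over 60 s gives rate.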
Cruzain inh Det: inhibitors of Trypanosoma cruzi cruzain with detergent; AID 1478; Potency, µM, hits mostly inhibitors; P25779; 200,000 tested, 0.43% active; purified cruzain, Z-FR-AMC fluorescence, 0.01% Triton; note: nearly all actives have a fitted effect of over 40% in size
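Sodium acetate buffer (100 mM, pH 5.5) containing 5 mM DTT and 0.01% Triton X-100 hosted 1.5 nM cruzain and test compound for 15 min at room temperature. Cleavage of 2 uM Z-FR-AMC was then tracked by fluorescence.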
Of the large screens only hits and unclear results are named; the others gave an inactive call. Calls come from the whole dose curve; as a rule, active = well fitted curve in the direction sought with a large enough effect; inconclusive = small, poorly fitted or top-dose-only effect, or another doubt; inactive = no such curve, though single readings can be large; an effect the other way counts as inactive or inconclusive.

N#CC1=C(N)N2C(=C(C#N)C1c1ccccc1)Sc1ccccc12 (stereo not drawn)	Cruzain noTriton 13µM
Cc1ccc([N+](=O)[O-])cc1S(=O)(=O)N1CCn2cccc2C1c1ccccc1F (stereo not drawn)	none
COC(=O)c1ccc(C2c3c(oc4ccc(C)cc4c3=O)C(=O)N2Cc2ccc3c(c2)OCO3)cc1 (stereo not drawn)	none
O=C(CNC(=O)c1ccco1)OCN1C(=O)c2ccccc2C1=O	Cruzain noTriton inconclusive, Cruzain inh Det 20µM
O=C(CSc1nc(-c2ccccc2)c(-c2ccccc2)o1)Nc1nnc(-c2ccccc2)s1	Cruzain noTriton 10µM
CC(C)CN1CCC2(CC1)CCN(S(=O)(=O)c1ccccc1)CC2	none
COc1ccc(Cl)cc1NC(=O)Cn1cnc2sc(C)c(S(=O)(=O)N3CCN(c4ccccc4OC)CC3)c2c1=O	none
Cc1ccc(Nc2sc(C(=O)c3ccccc3)c(N)c2C(N)=O)cc1	none
O=C(Nc1ccc(N2CCOCC2)cc1)c1cc2ccccc2o1	none
Cc1cc(C(=O)CSc2nc3ccccc3n2CCC#N)c(C)n1Cc1cccs1	Cruzain noTriton 15.8µM
Cc1sc(NC(=O)c2cc(-c3ccccc3)nc3ccccc23)c(C(N)=O)c1C	none
O=C(NC(Nc1cc(C(F)(F)F)ccc1Cl)C(=O)c1ccccc1)c1ccccc1 (stereo not drawn)	Cruzain noTriton inconclusive
O=C1OCCN1C(=O)[C@H]1[C@H](c2ccc([N+](=O)[O-])cc2)C(c2cccc(Cl)c2)=NN1c1ccc(Br)cc1	Cruzain noTriton 3.55µM
COc1cccc(-c2nc3c(C#N)c[nH]n3c2NC2CCCCC2)c1	none
COc1ccc(Cn2c(SCc3ccccc3C)nc3cc(OC)c(OC)cc3c2=N)cc1	Cruzain noTriton inconclusive, Cruzain inh Det 16µM
COC(=O)c1c(NC(=O)CN(c2ccccc2)S(C)(=O)=O)sc2c1CCCC2	Cruzain noTriton inconclusive
Cc1cccc(-n2nc(C(=O)Nc3ccccc3)n3c(=O)cc(-c4ccccc4)nc23)c1	Cruzain noTriton 7.9µM
Cc1nnc(NC(=O)CSc2ncnc3scc(-c4ccccc4)c23)s1	none
O=C(NC1CCCCCC1)c1ccc2c(c1)sc1nc(-c3ccccc3)cn12	none
O=C(c1ccc(COc2ccc(F)cc2)o1)n1cc(Br)cn1	Cruzain noTriton inconclusive, Cruzain inh Det 14µM
Cc1sc(NC(=O)c2cc(-c3ccc(Cl)cc3)nc3ccccc23)c(C(N)=O)c1C	Cruzain noTriton 13µM
CCC(C=C[C@@H]1OC(=O)C=C[C@H]1C)=C[C@H](C)CC=CC(C)=C[C@@H](C)C(=O)[C@@H](C)[C@H](O)[C@@H](C)CC(C)=CC(=O)O	Cruzain noTriton inconclusive
Cc1ccc(-c2cc3nc(-c4ccc(Br)cc4)cc(N)n3n2)cc1	Cruzain noTriton 31.6µM
CC1=N/C(=C\c2ccc([N+](=O)[O-])cc2)C(=O)N1c1ccc(Cl)cc1	Cruzain noTriton 16µM
CCCn1c(Nc2nc3ccccc3n2C)nc2ccccc21	Cruzain noTriton 20µM
Cc1ccc(CNC(=O)C(=O)NCC(c2cccnc2)N2CCN(c3ccccc3F)CC2)cc1 (stereo not drawn)	Cruzain noTriton inconclusive
Cc1cccc(N2CCN(C(=O)C3CCCN(S(=O)(=O)c4ccc5c(c4)oc(=O)n5C)C3)CC2)c1C (stereo not drawn)	none
Cc1ccc2nc(-c3ccc(N)cc3)sc2c1S(=O)(=O)O	Cruzain noTriton 20µM, Cruzain inh Det 35µM
CCOC(=O)c1cc(-c2ccccc2)sc1NC(=O)CSc1nncs1	none
CCOc1ccc(CC(=O)Nc2nnc3n2CCS3)cc1	none
CC(=O)c1ccsc1-c1c(C)cc2oc(=O)cc(-c3ccccc3)c2c1C	Cruzain noTriton 35µM
Cc1ccc(S(=O)(=O)N(CC(=O)NCCc2ccc(Cl)cc2)c2ccccc2C)cc1	none
Cc1ccc(NC(=O)C2CCCN(C(=O)c3cnn(-c4ccc(F)cc4)c3-n3cccc3)C2)c(Cl)c1 (stereo not drawn)	Cruzain noTriton inconclusive
COc1ccccc1CNS(=O)(=O)c1ccc2[nH]c3c(c2c1)CCCCC3	Cruzain noTriton inconclusive
CC(=O)Nc1ccc(S(=O)(=O)Nc2cc(-c3cn4ccccc4n3)ccc2C)cc1	none
CCOC(=O)c1cc(-c2ccccc2)sc1NC(=O)CN1C(=O)NC(CC)(c2ccccc2)C1=O (stereo not drawn)	Cruzain noTriton 10µM
O=C(Nc1cccc(Cl)c1)c1c(O)c2c(n(Cc3ccccc3)c1=O)CCCC2	Cruzain noTriton 16µM
Cc1ccc2c(c1)N(C(=O)Nc1cccc3c1CCCC3)CC(C)O2 (stereo not drawn)	none
COc1ccc(-c2cc3nc(C)c(CCC(=O)N4CCN(c5cccc(Cl)c5)CC4)c(C)n3n2)c(OC)c1	none
c1c2c(cc3sc(N4CCOCC4)nc13)OCO2	none
CSc1ccc(/C=C/c2nc3ccccc3n2S(=O)(=O)c2ccc(Br)cc2)cc1	none
CCOC(=O)c1c(C)oc2nc(C)nc(NCCc3ccc(C)cc3)c12	none
COc1ccc(C2=NS(=O)(=O)N(C)C(C(=O)Nc3ccc(OC(F)(F)F)cc3)=C2)cc1	Cruzain noTriton 10µM
Nc1ccc2c(c1)N1CCN=C1S2	none
COC(=O)c1c(NC(=O)CS(=O)(=O)c2ccc(C)cc2)sc2c1CCCC2	Cruzain noTriton inconclusive
CCc1ccccc1NC(=O)Cn1c(=O)n(Cc2ccc(OC)cc2)c(=O)c2oc3ccccc3c21	none
O=c1[nH]c(CN2CCc3ccccc32)nc2scc(-c3cccs3)c12	Cruzain noTriton 10µM
CN(c1ccccc1)S(=O)(=O)c1ccc(NC(=O)c2ccc(-c3ccccc3)cc2)cc1	Cruzain noTriton 25µM
CCc1c(C)nc2nncn2c1Nc1ccc(Cl)cc1	none
O=C1C=CC(=O)c2c(O)cccc21	Cruzain noTriton 7.9µM
COc1ccc(-c2cc3nc(-c4ccccc4)cc(N4CCC5(CC4)OCCO5)n3n2)cc1	Cruzain noTriton inconclusive, Cruzain inh Det 22µM
Cc1ccc(-c2cc3nc(-c4ccccc4)cc(N)n3n2)cc1	Cruzain noTriton 25.1µM
Cn1c(C(=O)NCCN2CCN(c3ccccc3F)CC2)cc2c(=O)n(C)c3ccccc3c21	none
CN1CCN(c2ncc3nc(-c4cccs4)c(=O)n(CCC#N)c3n2)CC1	none
N#C/C(=C\c1ccc(N2CCCCC2)c([N+](=O)[O-])c1)c1nn(-c2ccccc2)c(N)c1C#N	Cruzain noTriton 20µM
COc1ccc(C(=O)/C=C/c2ccccc2)cc1	none
Cc1cccc(NC(=O)Cn2cc(C(=O)C3CCCCC3)c3ccccc32)c1C	none
Cc1cccc(CNc2ncncc2-c2cccc(C#N)c2)c1	none
COc1cccc(C(=O)Nc2ccc(Cl)c(-c3nc4ccccc4[nH]3)c2)c1	Cruzain noTriton inconclusive
Cc1ccccc1NC(=O)c1c(NC(=O)Cc2ccccc2)sc2c1CCC2	none
O=C(Nc1cccc(F)c1)c1ccc(-c2ccccc2)s1	Cruzain noTriton inconclusive
O=C(CSc1nc(-c2ccccc2)c(-c2ccccc2)o1)Nc1nncs1	none
CCCCCCCCCCCCCC(=O)N[C@H](C)[C@@H](O)c1ccccc1	none
CCc1ccc(C2CC(=O)Oc3c2c(=O)n(C)c2ccccc32)cc1 (stereo not drawn)	none
